Calls of active or inactive are those of the source. The calls were made as follows: active = hit-call score of the fitted dose curve at least 0.9, where 1 is the maximum; inactive = score below 0.9.
Columns and labels:
[1] = ATG_M_61_CIS: Attagene CIS-FACTORIAL HepG2 Assay for M61 Transcription Factor (Internal Marker) (AID 2282937); settings: HepG2 Attagene CIS-FACTORIAL M61 internal marker reporter; actives raise or lower the signal
How it was run: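 Readout is reporter mRNA by RT-PCR, fluorescent primer extension and capillary electrophoresis, with gain or loss fitted relative to DMSO. Transfected HepG2 cells carrying endogenous-TF-driven cis reporters were exposed to chemicals for 24 hours.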

[2] = ATG_EGR_CIS: Attagene CIS-FACTORIAL HepG2 Assay for human Early Growth Response 1 (EGR1) (AID 2282938); settings: HepG2 Attagene CIS-FACTORIAL EGR reporter mRNA; actives raise or lower the signal
How it was run: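 After 24 h compound exposure, RNA from reporter-transfected HepG2 cells was reverse-transcribed, PCR-amplified, fluorescently labelled and resolved by capillary electrophoresis. EGR1 reporter transcript changes, up or down, were fitted against DMSO, reflecting endogenous transcription-factor activity.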

[3] = ATG_M_19_CIS: Attagene CIS-FACTORIAL HepG2 Assay for M19 Transcription Factor (Internal Marker) (AID 2282939); settings: HepG2 Attagene CIS-FACTORIAL M19 internal marker reporter; actives raise or lower the signal
How it was run: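 Chemical-treated HepG2 (24 h) with MRTU constructs; reporter transcripts detected by fluorescent RT-PCR fragment analysis on capillary electrophoresis. Internal background marker, DMSO as baseline.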

[4] = ATG_ERE_CIS: Attagene CIS-FACTORIAL HepG2 Assay for Estrogen Response Element (ERE) (AID 2282940); settings: HepG2 ERE cis-reporter, Attagene RNA transcript; actives raise or lower the signal
How it was run: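 Human liver cells (HepG2) bearing transiently transfected, promoter-regulated reporter units were exposed 24 h. Reporter mRNA induction was detected by capillary electrophoresis of labelled RT-PCR products and fitted bidirectionally to DMSO.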

[5] = ATG_Ets_CIS: Attagene CIS-FACTORIAL HepG2 Assay for human Erythroblast Transformation Specific (ETS) (AID 2282941); settings: HepG2 ETS cis-reporter transcription, actives raise or lower the signal
How it was run: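 Endogenous transcription factor activity read as reporter mRNA via RT-PCR and capillary electrophoresis, with gain or loss fitted bidirectionally against DMSO. Human HepG2 liver cells, transiently transfected CIS reporter constructs, 24 h exposure.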

[6] = biological target: Hepatocyte nuclear factor 3-beta (Homo sapiens) (UniProt Q9Y261); experiment: ATG_FoxA2_CIS: Attagene CIS-FACTORIAL HepG2 Assay for human Forkhead box A2 (FOXA2) (AID 2282942); settings: HepG2 cis-reporter transcription factor activity, 24 h; actives raise or lower the signal
How it was run: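 Endogenous transcription factor activity is captured via cis-element-driven reporter transcripts in transfected HepG2. Total RNA taken at 24 h post-dosing; labelled RT-PCR products resolved by capillary electrophoresis. Gain or loss fitted versus DMSO.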

[7] = ATG_FoxO_CIS: Attagene CIS-FACTORIAL HepG2 Assay for human Forkhead box O (FoxO) (AID 2282943); settings: HepG2 Attagene cis-reporter, FoxO element, mRNA; actives raise or lower the signal
How it was run: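 HepG2 cells transiently transfected with cis-element-driven reporter units report endogenous FoxO activity. After 24 h chemical exposure, reporter mRNA quantified by RT-PCR, fluorescent labeling, HpaI digestion and capillary electrophoresis; bidirectional fit versus DMSO.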

[8] = ATG_GATA_CIS: Attagene CIS-FACTORIAL HepG2 Assay for human GATA Binding Protein (AID 2282944); settings: HepG2 GATA cis-element reporter, Attagene multiplex mRNA; actives raise or lower the signal
How it was run: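 Transfected cis-reporter HepG2 cells were treated with chemicals for 24 hours. Total RNA was then converted to cDNA, amplified with reporter-specific primers and analysed by fluorescent capillary electrophoresis, using DMSO-treated wells as baseline.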

[9] = ATG_GLI_CIS: Attagene CIS-FACTORIAL HepG2 Assay for human Zinc Finger Protein GLI1 (AID 2282945); settings: HepG2, Attagene cis-factorial reporter mRNA, GLI element; actives raise or lower the signal
How it was run: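 Transiently transfected HepG2 cells report endogenous transcription factor activity via cis-element-driven reporter units. After 24 h compound exposure, reporter mRNA was measured by RT-PCR with capillary electrophoresis; bidirectional fitting against DMSO baseline.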

[10] = ATG_GRE_CIS: Attagene CIS-FACTORIAL HepG2 Assay for human Glucocorticoid Response Elements (GRE) (AID 2282947); settings: HepG2 GRE cis-reporter, Attagene multiplex mRNA; actives raise or lower the signal
How it was run: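 Read-out: fluorescent reporter-transcript fragments separated by capillary electrophoresis after RT-PCR. Transiently transfected HepG2 cells carrying cis-element-driven reporter units were dosed for 24 h; gain or loss of signal fitted against DMSO control.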

[11] = ATG_ISRE_CIS: Attagene CIS-FACTORIAL HepG2 Assay for human Interferon Regulatory Factor 1 (IRF1) binding to an Interferon-Stimulated Response Element (ISRE) (AID 2282948); settings: HepG2 ISRE cis-reporter (Attagene), mRNA transcription readout; actives raise or lower the signal
How it was run: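 Endogenous transcription factor activity read as reporter transcript abundance via RT-PCR and capillary electrophoresis. HepG2 cells transiently transfected, 24 h chemical exposure. Gain or loss fitted against DMSO baseline.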

[12] = ATG_M_32_CIS: Attagene CIS-FACTORIAL HepG2 Assay for M32 Transcription Factor (Internal Marker) (AID 2282949); settings: HepG2 Attagene cis-factorial M32 reporter, mRNA; actives raise or lower the signal;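 also: background control marker of the multiplexed CIS panel rather than a real target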
How it was run: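 Using DMSO as baseline, bidirectional curve fits were applied to reporter mRNA signals. These came from transiently transfected HepG2 cells exposed for 24 h, with RNA analysed by RT-PCR, FAM primer extension, HpaI digestion and CE.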

[13] = biological target: Hypoxia-inducible factor 1-alpha (Homo sapiens) (UniProt Q16665); experiment: ATG_HIF1a_CIS: Attagene CIS-FACTORIAL HepG2 Assay for human Hypoxia Inducible Factor 1 (HIF1A) (AID 2282951); settings: HepG2 Attagene cis-factorial HIF1a reporter transcription; actives raise or lower the signal
How it was run: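 Activity is fitted in both directions relative to DMSO. Reporter transcripts are read by RT-PCR, fluorescent primer extension and capillary electrophoresis after 24 h chemical treatment. The cells are HepG2 carrying transiently transfected cis-element-driven reporter units responding to endogenous factors.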

[14] = biological target: Hepatocyte nuclear factor 6 (Homo sapiens) (UniProt Q9UBC0); experiment: ATG_HNF6_CIS: Attagene CIS-FACTORIAL HepG2 Assay for human Hepatocyte Nuclear Factor 6 (HNF6) (AID 2282952); settings: HepG2 Attagene cis-factorial HNF6 reporter transcription; actives raise or lower the signal
How it was run: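 First, HepG2 cells were transfected with the multiplexed cis reporter library and dosed with chemical for 24 h. Next, RNA was reverse-transcribed, PCR-amplified and fluorescently labelled. Finally, HpaI-digested fragments were read by capillary electrophoresis.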

[15] = biological target: Heat shock factor protein 1 (Homo sapiens) (UniProt Q00613); experiment: ATG_HSE_CIS: Attagene CIS-FACTORIAL HepG2 Assay for human Heat Shock Transcription Factor 1 (HSE) (AID 2282953); settings: HepG2 HSE cis-reporter, Attagene RNA transcription; actives raise or lower the signal
How it was run: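 Liver-derived HepG2 cells carry transiently introduced multiple reporter units governed by cis promoters. Reporter RNA measured 24 h post-dose through reverse transcription, PCR amplification, fluorescent labelling and capillary electrophoresis, normalised to DMSO.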

[16] = ATG_MRE_CIS: Attagene CIS-FACTORIAL HepG2 Assay for human Metal Responsive Element (MRE) (AID 2282954); settings: HepG2 MRE cis-reporter transcription, Attagene multiplex; actives raise or lower the signal
How it was run: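 RT-PCR/capillary electrophoresis readout of reporter mRNA, 24 h post-dosing, in HepG2 cells transfected with multiplexed cis-regulated reporter constructs. Gain or loss of signal fitted bidirectionally against DMSO baseline.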

[17] = ATG_PBREM_CIS: Attagene CIS-FACTORIAL HepG2 Assay for human Phenobarbital-responsive Enhancer Module (PBREM) (AID 2282955); settings: HepG2 PBREM cis-reporter, Attagene multiplexed transcription; actives raise or lower the signal
How it was run: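 Endogenous transcription factor activity was read from reporter transcripts in transiently transfected human HepG2 liver cells after 24 h dosing. RT-PCR products were fluorescently labelled, HpaI-cut and sized by capillary electrophoresis; activity fitted bidirectionally against DMSO baseline.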

[18] = biological target: Paired box protein Pax-6 (Homo sapiens) (UniProt P26367); experiment: ATG_Pax6_CIS: Attagene CIS-FACTORIAL HepG2 Assay for human Paired Box 6 (PAX6) (AID 2282956); settings: HepG2 CIS-FACTORIAL PAX6 reporter transcription, RNA readout; actives raise or lower the signal
How it was run: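 Read-out is reporter transcript level, measured by RT-PCR with fluorescent primer extension and capillary electrophoresis after 24 h dosing of transfected HepG2 cells. Activity in either direction fitted relative to DMSO control.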

[19] = ATG_M_06_CIS: Attagene CIS-FACTORIAL HepG2 Assay for M06 Transcription Factor (Internal Marker) (AID 2282950); settings: HepG2 Attagene CIS-FACTORIAL M06 internal marker reporter; actives raise or lower the signal
How it was run: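 Cells (HepG2, transiently carrying cis-driven reporter units) receive chemical for 24 h before RNA isolation. Reporter cDNA is PCR-amplified, FAM-labelled by primer extension, HpaI-digested and sized on a capillary analyser.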

Measured: outcome

Chain of Hepatocyte nuclear factor 3-beta (Homo sapiens) (Q9Y261 whole entry, looked up): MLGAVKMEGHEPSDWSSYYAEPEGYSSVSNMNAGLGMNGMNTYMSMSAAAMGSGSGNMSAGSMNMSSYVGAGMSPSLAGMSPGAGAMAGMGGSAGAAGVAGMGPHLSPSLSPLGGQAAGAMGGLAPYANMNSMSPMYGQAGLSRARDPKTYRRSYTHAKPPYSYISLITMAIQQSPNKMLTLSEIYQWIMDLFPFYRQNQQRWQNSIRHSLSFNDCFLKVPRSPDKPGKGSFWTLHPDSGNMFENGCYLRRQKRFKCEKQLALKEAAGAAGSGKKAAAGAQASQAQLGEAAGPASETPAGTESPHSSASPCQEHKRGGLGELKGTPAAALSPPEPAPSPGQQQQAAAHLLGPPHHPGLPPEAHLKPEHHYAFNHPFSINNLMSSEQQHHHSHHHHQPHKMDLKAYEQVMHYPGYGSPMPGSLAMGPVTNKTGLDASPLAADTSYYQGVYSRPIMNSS
Chain of Hepatocyte nuclear factor 6 (Homo sapiens) (Q9UBC0 whole entry, looked up, the tested form may be a part): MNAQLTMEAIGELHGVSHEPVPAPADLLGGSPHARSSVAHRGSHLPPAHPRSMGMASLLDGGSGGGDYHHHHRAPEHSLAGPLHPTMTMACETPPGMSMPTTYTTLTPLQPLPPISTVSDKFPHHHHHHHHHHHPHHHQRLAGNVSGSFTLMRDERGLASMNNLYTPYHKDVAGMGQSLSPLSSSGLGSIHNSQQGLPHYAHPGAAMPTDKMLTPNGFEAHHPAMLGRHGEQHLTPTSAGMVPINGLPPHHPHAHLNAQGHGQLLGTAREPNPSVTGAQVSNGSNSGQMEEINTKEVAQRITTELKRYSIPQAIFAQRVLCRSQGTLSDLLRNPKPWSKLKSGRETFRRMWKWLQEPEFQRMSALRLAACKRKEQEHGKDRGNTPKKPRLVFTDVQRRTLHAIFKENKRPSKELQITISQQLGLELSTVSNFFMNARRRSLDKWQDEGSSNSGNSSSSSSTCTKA
Chain of Heat shock factor protein 1 (Homo sapiens) (Q00613 whole entry, looked up): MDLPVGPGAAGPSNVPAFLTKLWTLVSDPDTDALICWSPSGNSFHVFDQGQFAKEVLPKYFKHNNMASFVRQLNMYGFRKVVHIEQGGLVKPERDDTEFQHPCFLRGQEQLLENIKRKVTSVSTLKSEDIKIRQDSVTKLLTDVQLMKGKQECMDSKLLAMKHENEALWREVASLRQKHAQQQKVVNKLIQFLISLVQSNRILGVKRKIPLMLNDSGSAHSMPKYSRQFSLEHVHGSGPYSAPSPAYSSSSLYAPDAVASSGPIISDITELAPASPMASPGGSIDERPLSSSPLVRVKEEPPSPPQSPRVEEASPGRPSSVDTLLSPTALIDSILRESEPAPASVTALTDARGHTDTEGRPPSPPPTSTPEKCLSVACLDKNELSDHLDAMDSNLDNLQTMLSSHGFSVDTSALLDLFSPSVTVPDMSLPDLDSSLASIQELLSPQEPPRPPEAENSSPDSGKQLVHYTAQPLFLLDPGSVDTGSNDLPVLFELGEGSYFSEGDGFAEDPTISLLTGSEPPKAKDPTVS
Chain of Paired box protein Pax-6 (Homo sapiens) (P26367 whole entry, looked up): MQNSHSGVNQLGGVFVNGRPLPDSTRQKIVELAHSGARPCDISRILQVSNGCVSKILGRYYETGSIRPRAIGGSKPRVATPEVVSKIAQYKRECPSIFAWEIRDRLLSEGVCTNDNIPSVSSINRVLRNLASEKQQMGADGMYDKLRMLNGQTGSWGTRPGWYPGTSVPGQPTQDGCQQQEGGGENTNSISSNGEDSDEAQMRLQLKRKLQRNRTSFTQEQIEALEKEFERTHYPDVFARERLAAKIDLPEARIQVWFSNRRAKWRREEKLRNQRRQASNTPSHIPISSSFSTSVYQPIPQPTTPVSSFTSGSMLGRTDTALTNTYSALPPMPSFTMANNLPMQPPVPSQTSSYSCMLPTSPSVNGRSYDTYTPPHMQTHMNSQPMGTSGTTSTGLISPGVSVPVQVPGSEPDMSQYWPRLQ
Chain of Hypoxia-inducible factor 1-alpha (Homo sapiens) (Q16665 whole entry, looked up): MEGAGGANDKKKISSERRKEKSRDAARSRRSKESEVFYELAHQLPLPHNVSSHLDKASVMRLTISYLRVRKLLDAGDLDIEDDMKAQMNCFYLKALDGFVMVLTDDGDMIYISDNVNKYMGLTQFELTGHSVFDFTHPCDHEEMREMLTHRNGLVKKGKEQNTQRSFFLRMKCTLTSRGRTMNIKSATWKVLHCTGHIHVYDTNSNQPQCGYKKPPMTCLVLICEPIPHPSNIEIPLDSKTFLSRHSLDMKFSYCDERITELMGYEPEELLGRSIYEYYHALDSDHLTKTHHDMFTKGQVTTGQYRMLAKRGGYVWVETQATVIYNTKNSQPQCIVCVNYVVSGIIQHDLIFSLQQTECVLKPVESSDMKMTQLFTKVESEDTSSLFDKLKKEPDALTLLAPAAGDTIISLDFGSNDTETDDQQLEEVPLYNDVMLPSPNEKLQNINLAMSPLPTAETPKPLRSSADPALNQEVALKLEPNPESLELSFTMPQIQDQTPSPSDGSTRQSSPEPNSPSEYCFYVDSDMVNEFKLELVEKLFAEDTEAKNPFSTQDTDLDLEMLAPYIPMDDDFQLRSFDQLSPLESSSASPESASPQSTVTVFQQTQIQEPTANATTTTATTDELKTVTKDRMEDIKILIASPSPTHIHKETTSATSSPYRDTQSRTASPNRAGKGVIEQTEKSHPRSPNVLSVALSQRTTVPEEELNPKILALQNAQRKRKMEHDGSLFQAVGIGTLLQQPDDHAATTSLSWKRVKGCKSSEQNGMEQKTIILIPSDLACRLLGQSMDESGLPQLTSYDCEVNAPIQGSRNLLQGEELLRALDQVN

OC[C@@H](O)[C@H]1O[C@@H]2O[C@H](C(Cl)(Cl)Cl)O[C@@H]2[C@H]1O
not listed: [19]
inactive: all other assays above

O=[N+]([O-])c1cc([As](=O)(O)O)ccc1O
not listed: [17]
inactive: all other assays above

OC[P+](CO)(CO)CO
not listed: [11]
inactive: all other assays above

BrCCCCBr
not listed: [12] | [17]
inactive: all other assays above

Source: PubChem BioAssay (EPA / NIEHS)
